Most compounds without a hit are left out; they make up all but 4.2% or so of the library.
NALP1 yeast inh = blocks the NALP1 inflammasome reconstituted in yeast; S. cerevisiae NALP1/ASC/caspase-1 growth, X-gal OD620, 72 h; 280,000 compounds, 0.61% hits; inhibition, % at 10 µM; in the data active = inhibition mostly above about 24%, no sharp cut-off; inactive = mostly below about 32%
V-ATPase pH = yeast V-ATPase proton transport regulation by pHLuorin. S. cerevisiae, pHLuorin cytosolic pH fluorescence. response, % at 10 µM. 350,000 compounds, 0.37% hits. AID 504577; in the data active = response mostly above about 7.3%, no sharp cut-off; inactive = mostly below about 5.4%; note: actives read high
tim10-1 inh = growth inhibitors of tim10-1 mutant yeast; inhibition, % at 20 µM; AID 463190; 330,000 compounds, 2.2% hits; S. cerevisiae tim10-1 ts strain growth, BacTiter-Glo, 24 h;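 active = inhibition of at least 40%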;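 note: mutant grown at 25 °C; 0% = DMSO wells with yeast and 100% = wells holding no yeast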
NALP3 yeast inh = NALP3 inhibition in yeast; Yeast reconstituted NLRP3/ASC/caspase-1, beta-gal luminescence, 24 h; inhibition, % at 10 µM; 330,000 compounds, 0.39% hits; AID 2825;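 active = inhibition of 50% or more; inactive = inhibition below 50%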;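 note: plate controls were induced DMSO wells for no effect and uninduced yeast grown without galactose for full effect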
tim23-1 inh = growth inhibitors of tim23-1 mutant yeast; S. cerevisiae tim23-1 growth, BacTiter-Glo luminescence, 24 h; inhibition, % at 20 µM; 330,000 compounds, 1.3% hits; AID 463212;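 active = growth inhibition of the mutant yeast at or above 50%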;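 note: temperature-sensitive mutant grown at 25 °C; plate controls were DMSO-treated mutant yeast for no effect and medium wells lacking yeast for full effect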
TIM10 inh = inhibits growth of TIM10 yeast strain | S. cerevisiae TIM10 strain growth, BacTiter-Glo luminescence, 24 h | inhibition, % at 10 µM | 330,000 compounds, 1.4% hits;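 active = inhibition of 40% or more at the single tested concentration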;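 note: wild-type TIM10 isogenic control strain grown at permissive 25 °C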
V-ATPase pH SP = yeast V-ATPase proton transport regulation; shares compounds with V-ATPase pH; S. cerevisiae pHLuorin cytosolic pH; response, % at 10 µM; 980 compounds, 2% hits; AID 602197; in the data active = response above about 24%;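 note: plate controls were vehicle wells for no effect and positive control wells for full effect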
Numbers without * were called inactive.

Results for Cc1csc(SCC(=O)NC2CCC(C)CC2)n1 (configuration not stated) ?
V-ATPase pH: 7.5*; tim10-1 inh: -1; NALP3 yeast inh: 7; tim23-1 inh: -9; TIM10 inh: -4; V-ATPase pH SP: -6

Results for Cc1onc(-c2ccccc2)c1C(=O)NCCN1CCOCC1 ?
NALP1 yeast inh: 13; V-ATPase pH: -63; tim10-1 inh: -3; NALP3 yeast inh: -4; tim23-1 inh: 0; TIM10 inh: -11

What do the screens show for `COCOCCn1cc(CN2CCS(=O)(=O)N(Cc3ccc(-c4ccc(OC)nc4)cc3)C(C)C2=O)nn1` (configuration not stated)?
V-ATPase pH: 7.8*; V-ATPase pH SP: -2

How did O=C(COC(=O)CNC(=O)c1ccccc1Cl)Nc1cc(C(F)(F)F)ccc1Cl do in these assays?
V-ATPase pH: -4; tim10-1 inh: 7; NALP3 yeast inh: 13; tim23-1 inh: 16; TIM10 inh: 4

How did Cc1cccc(C(=O)N(NC(=O)Oc2ccccc2)C(C)(C)C)c1 do in these assays?
NALP1 yeast inh: 32; V-ATPase pH: 6.9*; tim10-1 inh: 19; NALP3 yeast inh: 5; tim23-1 inh: 13; TIM10 inh: 21; V-ATPase pH SP: -4

How did C/C=C/C=C\C(=O)Nc1cccc(C2=NOC3(C2)C[C@H](C(N)=O)N(C(=O)CC#N)C3)c1 (some centres not stated) do in these assays?
NALP1 yeast inh: 16; V-ATPase pH: -1; tim10-1 inh: 10; NALP3 yeast inh: 10; tim23-1 inh: 11; TIM10 inh: 1

Results for Cc1cc(C)c2oc(-c3cccc(NC(=O)c4ccc(F)cc4)c3)nc2c1 ?
NALP1 yeast inh: -33; V-ATPase pH: 2; tim10-1 inh: 4; NALP3 yeast inh: 0; tim23-1 inh: 3; TIM10 inh: 5

How did COc1ccc2c(=O)cc(-c3ccccc3F)oc2c1 do in these assays?
NALP1 yeast inh: 11; V-ATPase pH: 5.7*; tim10-1 inh: 16; NALP3 yeast inh: 7; tim23-1 inh: 24; TIM10 inh: -4; V-ATPase pH SP: -1

Results for CC1CCCCC1NC(=O)Cn1nnc2ccccc2c1=O (configuration not stated) ?
NALP1 yeast inh: -12; V-ATPase pH: 18*; tim10-1 inh: 14; NALP3 yeast inh: 16; tim23-1 inh: 5; TIM10 inh: -23; V-ATPase pH SP: -3

Results for COc1ccc(CCNC(=O)CSc2nnc(-c3ccccc3)o2)cc1OC ?
NALP1 yeast inh: 3; V-ATPase pH: 11*; tim10-1 inh: 10; NALP3 yeast inh: 11; tim23-1 inh: 14; TIM10 inh: -4; V-ATPase pH SP: 6

What do the screens show for `COc1cccc(OCC(=O)NNC(=O)Cc2cccs2)c1`?
NALP1 yeast inh: 20; V-ATPase pH: 14*; tim10-1 inh: 6; NALP3 yeast inh: 22; tim23-1 inh: 9; TIM10 inh: 12; V-ATPase pH SP: 0

Results for O=C/C=C/c1coc2ccc3ccccc3c2c1=O ?
NALP1 yeast inh: -8; tim10-1 inh: 24; NALP3 yeast inh: 28; tim23-1 inh: 40; TIM10 inh: 7

Results for O=C(c1cc(-c2ccccn2)nc2c(Cl)cccc12)N1CCN(S(=O)(=O)c2ccccc2)CC1 ?
NALP1 yeast inh: 16; V-ATPase pH: 1; tim10-1 inh: 14; NALP3 yeast inh: 12; tim23-1 inh: 13; TIM10 inh: 36

Results for Cc1n[nH]c(C)c1CS(=O)(=O)c1ccccc1 ?
NALP1 yeast inh: -6; V-ATPase pH: 7.3*; tim10-1 inh: 8; NALP3 yeast inh: 15; tim23-1 inh: -1; TIM10 inh: -10; V-ATPase pH SP: 1

Results for COC(=O)c1ccc(C(=O)OC)c(NC(=O)CSCc2ccc(Cl)cc2)c1 ?
NALP1 yeast inh: 1; V-ATPase pH: -2; tim10-1 inh: 5; NALP3 yeast inh: 7; tim23-1 inh: 10; TIM10 inh: 8

What do the screens show for `O=C(Nc1sc2c(c1C(=O)O)CCC2)c1cccs1`?
NALP1 yeast inh: 4; V-ATPase pH: -4; tim10-1 inh: 19; NALP3 yeast inh: 5; tim23-1 inh: 28; TIM10 inh: 18

Results for O=C(CSc1nnc(-c2ccc(F)cc2)o1)NC1CCCC1 ?
NALP1 yeast inh: 19; V-ATPase pH: 5; tim10-1 inh: 5; NALP3 yeast inh: 10; tim23-1 inh: -4; TIM10 inh: 4

How did CCn1c(COc2ccc(C)cc2)nnc1SCC(=O)Nc1cc(OC)ccc1OC do in these assays?
NALP1 yeast inh: -14; V-ATPase pH: -4; tim10-1 inh: 13; NALP3 yeast inh: 17; tim23-1 inh: 40; TIM10 inh: 2

How did COC(=O)C[C@H]1c2ccccc2S(=O)(=O)N1c1cccc(OC)c1 do in these assays?
V-ATPase pH: 0; tim10-1 inh: -9; NALP3 yeast inh: -1; tim23-1 inh: 9; TIM10 inh: -8

Results for COc1ccc(OC)c(S(=O)(=O)Nc2c(NC3CCCCC3)c3ccccc3oc2=O)c1 ?
NALP1 yeast inh: -10; V-ATPase pH: 9.2*; tim10-1 inh: 31; NALP3 yeast inh: 10; tim23-1 inh: 32; TIM10 inh: 16; V-ATPase pH SP: -4

How did COc1ccc(-n2c(C)cc(C(=O)Cn3nc(C(=O)O)c4ccccc4c3=O)c2C)cc1 do in these assays?
NALP1 yeast inh: 29; V-ATPase pH: -1; tim10-1 inh: 17; NALP3 yeast inh: 8; tim23-1 inh: 27; TIM10 inh: 24

What do the screens show for `Nc1nnc(CC(=O)N/N=C/c2ccccc2OCc2ccc(F)cc2)s1`?
V-ATPase pH: 2; tim10-1 inh: -6; NALP3 yeast inh: 4; tim23-1 inh: 4; TIM10 inh: 11

What do the screens show for `CC(=O)Nc1cccc(C(=O)OC(C)C(=O)NC(=O)NC2CCCCC2)c1` (configuration not stated)?
V-ATPase pH: 11*; tim10-1 inh: 1; NALP3 yeast inh: 8; tim23-1 inh: 6; TIM10 inh: 0; V-ATPase pH SP: 0

What do the screens show for `CCOc1ccccc1NC(=O)C1CCCN1S(=O)(=O)c1ccccc1C(F)(F)F` (configuration not stated)?
V-ATPase pH: 1; tim10-1 inh: 21; NALP3 yeast inh: 10; tim23-1 inh: 30; TIM10 inh: 12

Results for COc1ccc(C(=O)Nc2cc(C)nn2-c2ccc(F)cc2)cc1 ?
NALP1 yeast inh: 3; V-ATPase pH: 11*; tim10-1 inh: -3; NALP3 yeast inh: 24; tim23-1 inh: 13; TIM10 inh: -1; V-ATPase pH SP: -4

How did CC(C)(C)c1cc(C(=O)N/N=C/c2cc3c(cc2Br)OCO3)n[nH]1 do in these assays?
NALP1 yeast inh: 3; V-ATPase pH: 11*; tim10-1 inh: 9; NALP3 yeast inh: 8; tim23-1 inh: 9; TIM10 inh: -12; V-ATPase pH SP: 6

How did Cc1nnc(Nc2ccc(F)cc2)c2ccccc12 do in these assays?
NALP1 yeast inh: 11; V-ATPase pH: -2; tim10-1 inh: 12; NALP3 yeast inh: 14; tim23-1 inh: 6; TIM10 inh: 10

Results for COc1cc(C(=O)NCCOc2cccc3cccnc23)cc(OC)c1OC ?
NALP1 yeast inh: 8; V-ATPase pH: 15*; tim10-1 inh: 8; NALP3 yeast inh: -2; tim23-1 inh: 6; TIM10 inh: -18; V-ATPase pH SP: -1
